Here are results for nine molecules from PubChem BioAssay.

Molecules are shown by their SMILES. Active and inactive are the calls of the source.

Assay [1] can be described thus: E. coli DRC41 culture turbidity changes, primary screen, E. coli filamentation inducer project, strain DRC41, OD650, 48 h (AID 1152).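 Further: E. coli MC1000 strain DRC41 lacking acrAB efflux pump and sulA.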 As to conditions: E. coli DRC41 (acrAB sulA), higher = more signal, called active from +8 up or from −8 down.
Assay [2] in a line: small-molecule binders of probe aLefty1, primary screen, biochemical, small-molecule microarray, 635/667 nm fluorescence (AID 1153).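 Further: score merges spot fluorescence with signal-to-noise ratio from the scanned slide images.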 As to conditions: higher = more signal.
A short description of assay [3]: PSAC antagonists in infected red cells, primary screen, cell-based, P. falciparum Indochina, OD700, 1 h (AID 1154). Particulars: P. falciparum Indochina infected RBC osmotic lysis, higher = more signal, called active from +8 up or from −8 down.
The nature of assay [4]: PSAC antagonists in infected red cells, primary screen, cell-based, P. falciparum Indochina, OD700, 2 h (AID 1155).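 Further: lysis reports solute entry through the parasite surface anion channel PSAC; channel blockers reduce lysis of infected cells.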 As to conditions: P. falciparum Indochina infected erythrocytes, osmotic lysis OD700; higher = more signal, called active from +8 up or from −8 down.
The nature of assay [5]: osmotic lysis modulators in infected erythrocytes, primary screen, PSAC antagonist project, cell-based, P. falciparum Indochina, OD700, 3 h (AID 1156). As to conditions: higher = more signal, called active from +8 up or from −8 down.
Assay [6] in a line: PSAC antagonists in infected red cells, primary screen, cell-based, P. falciparum Indochina, OD700, 18 h (AID 1157). Particulars: P. falciparum Indochina infected erythrocytes, osmotic lysis OD700, 18 h; higher = more signal, called active from +8 up or from −8 down.
Assay [7] can be described thus: modulators of S6 phosphorylation in cells, primary screen, cell-based, A549, cytoblot, luminescence, serum-stimulated (AID 1158).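 Further: serum-stimulated A549 lung adenocarcinoma cells; signal is phosphorylated S6 detected by cytoblot immunostaining with HRP secondary.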 Particulars: A549 phospho-S6 cytoblot, 5 h, higher = more signal.
Assay [8] addresses NADPH oxidase 2 (Homo sapiens) (UniProt P04839). Nature of the assay: NOX2-dependent H2O2 signal modulators, primary screen, NOX inhibitor project, cell-based, HEK293-NOX2, PMA-stimulated, Amplex Red fluorescence (AID 1159). Further: test concentration not given here. As to conditions: 45 min, higher = more signal, called active from +8 up or from −8 down.
For assay [9], the target named is NADPH oxidase 4 (Homo sapiens) (UniProt Q9NPH5). Nature of the assay: NOX4-dependent H2O2 signal modulators, primary screen, NOX inhibitor project, cell-based, HEK293-NOX4, tetracycline-induced, Amplex Red fluorescence (AID 1160). Particulars: 45 min, higher = more signal, called active from +8 up or from −8 down.
In assay [10] the target is NADPH oxidase 5 (Homo sapiens) (UniProt Q96PH1). Nature of the assay: NOX5-dependent H2O2 signal modulators, primary screen, NOX inhibitor project, cell-based, HEK293-NOX5, Amplex Red fluorescence (AID 1161). As to conditions: HEK293-NOX5, ionomycin, 45 min, higher = more signal.
Assay [11] is described as follows: A549 cell viability effects, profiling panel, calcein-AM fluorescence, 48 h, basal (AID 1162). Further: test concentration not given here. As to conditions: higher = more signal.
Assay [12] is described as follows: adipocyte viability effects, profiling panel, cell-based, 3T3-L1 adipocytes, calcein-AM fluorescence, 48 h, basal (AID 1163). Further: test concentration not given here. As to conditions: 3T3-L1 adipocytes viability, higher = more signal.
Assay [13] can be described thus: HepG2 cell viability effects, profiling panel, calcein-AM fluorescence, 48 h, basal (AID 1164). Further: test concentration not given here. Particulars: higher = more signal.
Assay [14] is described as follows: MM1S cell viability effects, profiling panel, calcein-AM fluorescence, 48 h, basal (AID 1165).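 Further: viability of MM1S multiple myeloma cells under basal unstimulated conditions; test concentration not given here.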 As to conditions: higher = more signal.
A short description of assay [15]: basal RPMI8226 viability, no added stimulus, profiling panel, cell-based, calcein-AM fluorescence, 48 h, PK04 Diversity Set (AID 1166).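 Further: cells grown under basal conditions without added stimulus; test concentration not given here.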 As to conditions: RPMI8226 myeloma viability, higher = more signal.
Assay [16] is described as follows: basal HepG2 mitochondrial membrane potential changes, profiling panel, cell-based, JC-1 fluorescence, 24 h, 100 nL compound (AID 1167). Further: test concentration not given here. As to conditions: higher = more signal.
A short description of assay [17]: basal 3T3-L1 adipocyte mitochondrial potential changes, profiling panel, cell-based, JC-1 fluorescence, 3T3-L1 adipocytes, 24 h, 100 nL compound (AID 1168). Further: test concentration not given here. Particulars: JC-1 mitochondrial fluorescence, higher = more signal, called active from +8 up or from −8 down.
The nature of assay [18]: basal RPMI8226 mitochondrial membrane potential changes, profiling panel, cell-based, JC-1 fluorescence, 24 h, 100 nL compound (AID 1169). Further: test concentration not given here. As to conditions: RPMI8226 myeloma, JC-1 mitochondrial potential fluorescence, higher = more signal.
Assay [19] is described as follows: basal MM1S mitochondrial membrane potential changes, profiling panel, cell-based, JC-1 fluorescence, 24 h, 100 nL compound (AID 1170). Further: test concentration not given here. As to conditions: higher = more signal.
Assay [20] can be described thus: A549 lung cancer cell viability effects, profiling panel, resazurin fluorescence, 24 h, PK04 Diversity Set (AID 1171). Further: test concentration not given here. Particulars: higher = more signal, called active from +8 up or from −8 down.

Chain of NADPH oxidase 5 (Homo sapiens) (Q96PH1 whole entry, looked up): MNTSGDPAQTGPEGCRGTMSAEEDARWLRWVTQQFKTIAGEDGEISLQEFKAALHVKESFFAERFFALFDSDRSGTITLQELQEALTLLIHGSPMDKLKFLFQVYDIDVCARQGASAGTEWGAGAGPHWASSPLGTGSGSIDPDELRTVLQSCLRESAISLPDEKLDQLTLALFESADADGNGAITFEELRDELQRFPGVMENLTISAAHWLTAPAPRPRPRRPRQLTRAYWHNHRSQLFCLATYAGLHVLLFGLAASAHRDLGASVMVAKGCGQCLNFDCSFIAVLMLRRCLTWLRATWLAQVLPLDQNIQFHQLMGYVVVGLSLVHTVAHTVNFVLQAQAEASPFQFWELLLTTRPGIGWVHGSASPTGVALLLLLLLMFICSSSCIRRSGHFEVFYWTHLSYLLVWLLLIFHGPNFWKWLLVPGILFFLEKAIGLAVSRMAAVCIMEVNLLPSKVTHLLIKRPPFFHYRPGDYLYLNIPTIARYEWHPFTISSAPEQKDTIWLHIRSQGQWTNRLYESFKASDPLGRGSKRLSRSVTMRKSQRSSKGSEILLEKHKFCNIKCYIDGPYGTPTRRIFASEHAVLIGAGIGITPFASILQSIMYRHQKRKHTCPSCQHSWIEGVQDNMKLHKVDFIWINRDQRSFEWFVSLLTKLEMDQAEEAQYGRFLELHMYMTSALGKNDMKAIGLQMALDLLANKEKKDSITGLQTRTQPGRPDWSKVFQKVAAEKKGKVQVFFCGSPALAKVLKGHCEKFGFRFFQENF
Chain of NADPH oxidase 4 (Homo sapiens) (Q9NPH5 whole entry, looked up): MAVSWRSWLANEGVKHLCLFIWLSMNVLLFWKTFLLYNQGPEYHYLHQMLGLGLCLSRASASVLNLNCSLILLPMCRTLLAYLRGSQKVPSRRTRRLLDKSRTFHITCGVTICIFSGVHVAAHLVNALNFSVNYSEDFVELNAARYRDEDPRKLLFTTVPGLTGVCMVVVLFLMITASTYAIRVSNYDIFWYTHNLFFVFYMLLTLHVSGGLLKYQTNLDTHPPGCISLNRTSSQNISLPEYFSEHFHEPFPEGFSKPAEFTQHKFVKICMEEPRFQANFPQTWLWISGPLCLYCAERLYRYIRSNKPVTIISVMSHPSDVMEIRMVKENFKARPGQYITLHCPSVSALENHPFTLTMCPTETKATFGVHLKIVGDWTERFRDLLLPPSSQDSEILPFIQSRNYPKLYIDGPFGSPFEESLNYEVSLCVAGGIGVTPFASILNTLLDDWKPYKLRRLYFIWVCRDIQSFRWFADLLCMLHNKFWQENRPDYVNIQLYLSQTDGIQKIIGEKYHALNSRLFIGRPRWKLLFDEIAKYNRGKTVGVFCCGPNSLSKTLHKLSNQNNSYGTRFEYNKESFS
Chain of NADPH oxidase 2 (Homo sapiens) (P04839 whole entry, looked up): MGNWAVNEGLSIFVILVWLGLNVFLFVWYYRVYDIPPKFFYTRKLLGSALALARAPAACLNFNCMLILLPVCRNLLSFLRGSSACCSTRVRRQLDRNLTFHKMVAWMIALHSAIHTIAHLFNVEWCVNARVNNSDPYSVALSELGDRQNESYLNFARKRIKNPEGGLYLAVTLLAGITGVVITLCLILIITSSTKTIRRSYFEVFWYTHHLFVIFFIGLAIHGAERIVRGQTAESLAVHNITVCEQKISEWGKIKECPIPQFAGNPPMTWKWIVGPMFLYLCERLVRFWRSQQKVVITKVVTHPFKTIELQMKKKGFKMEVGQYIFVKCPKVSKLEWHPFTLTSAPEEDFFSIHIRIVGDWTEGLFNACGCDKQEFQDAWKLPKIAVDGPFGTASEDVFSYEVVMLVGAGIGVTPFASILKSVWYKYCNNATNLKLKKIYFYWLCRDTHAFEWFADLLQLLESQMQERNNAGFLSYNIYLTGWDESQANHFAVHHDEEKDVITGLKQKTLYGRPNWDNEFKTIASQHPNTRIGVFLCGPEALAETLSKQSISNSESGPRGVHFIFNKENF

`CC(C)C(=C=CC[C@H](O)c1cccc(OCCO)c1)C[C@H](O)COCc1ccccc1`: the z-score was 0.142 (inactive) in [1]; 12.8 (active) in [3]; 2.04 (inactive) in assay [4]; 0.367 (inactive) in [5]; 0.627 (inactive) in assay [6]; -0.145 in assay [7]. The z-score was -1.77 (inactive) in assay [8]; -0.716 (inactive) in assay [9]; -2.13 in assay [10]; -0.0353 in assay [11]; -0.27 in assay [12]; -0.0485 in assay [13]. Also, the z-score in [14] was 0.0675; in assay [15], -0.524; in assay [16] it was -0.42; in assay [17], -0.711 (inactive); in assay [18], 0.259; in [19] it was -0.615. For the same molecule, the z-score in assay [20] is 1.25 (inactive). This molecule displayed a composite z-score in assay [2] of 0.0455.
On to `O=C1O[C@@H](c2ccccc2)[C@@H](c2ccccc2)N2[C@@H](c3ccc(OCCO)cc3)[C@]3(C(=O)Nc4ccccc43)[C@@H](C(=O)Nc3nc4ccccc4s3)[C@H]12`, for which the z-score was 0.515 (inactive) in [1]; 5.55 (inactive) in assay [3]; 2.55 (inactive) in [4]; 1.37 (inactive) in assay [5]; 2.01 (inactive) in assay [6]; 0.298 in [7]. For the same molecule, the z-score in [8] was 1.68 (inactive); in [9] it was 1.24 (inactive); in [10], 1.63; in assay [11] it was -0.328; in assay [12], -0.343; in assay [13] it was 0.27. The z-score was -0.829 in [14]; -1.17 in assay [15]; -3.31 in [16]; 2.07 (inactive) in assay [17]; -1.05 in [18]; -1.86 in assay [19]. Besides, the z-score in assay [20] was -1.4 (inactive). In assay [2], this molecule gave a composite z-score of 0.919.
As to `Cc1ccc(S[C@]2(C(=O)NC3CC3)CC(=O)N(Cc3ccccc3)[C@@H]2c2ccc(CO)cc2)cc1`, the z-score was -0.485 (inactive) in assay [1]; 1.28 (inactive) in assay [3]; 0.216 (inactive) in [4]; -0.552 (inactive) in assay [5]; -0.331 (inactive) in assay [6]; 0.0262 in [7]. The z-score in [8] is -0.106 (inactive); in [9], 1.09 (inactive); in assay [10], 0.997; in assay [11], 1.29; in assay [12], -0.119; in assay [13] it was -0.12. In addition, the z-score in assay [14] is -0.0947; in assay [15], 0.181; in assay [16], -0.439; in [17], -0.199 (inactive); in assay [18], 1.07; in assay [19] it was -0.452. In assay [20], the z-score is 0.846 (inactive). Also, in assay [2], the composite z-score was found to be 0.106.
Consider `C=CC(COC(C)=O)NS(=O)(=O)c1ccc(Br)cc1` (stereo not given), for which the z-score in assay [1] is -1.32 (inactive); in assay [3] it was 0.132 (inactive); in assay [4], -0.168 (inactive); in assay [5], -0.73 (inactive); in assay [6], -0.064 (inactive); in [7] it was 0.495. The z-score in assay [8] is -0.334 (inactive); in [9] it was -0.0279 (inactive); in assay [10], -0.377; in assay [11], -0.0852; in assay [12], -0.13; in assay [13], -0.239. Besides, the z-score in [14] was 0.101; in assay [15], -0.453; in assay [16] it was -0.642; in [17], -0.869 (inactive); in assay [18], 0.392; in [19], 0.654. Besides, in [20], the z-score is -0.283 (inactive). In addition, the composite z-score in assay [2] was 0.157.
Consider `C=CCNC(=O)[C@@H]1[C@H]2C(=O)O[C@H](c3ccccc3)[C@H](c3ccccc3)N2[C@H](c2ccc(OCCO)cc2)[C@@]12C(=O)Nc1ccccc12`, for which the z-score in assay [1] is 1.52 (inactive); in assay [3], 5.12 (inactive); in assay [4], 0.39 (inactive); in assay [5], -0.844 (inactive); in assay [6] it was 0.002 (inactive); in assay [7] it was 4.16. For the same molecule, the z-score in assay [8] is 1.38 (inactive); in [9] it was 0.767 (inactive); in assay [10], -0.355; in assay [11] it was 1.66; in [12] it was 1.59; in assay [13], 0.521. For the same molecule, the z-score in assay [14] was 0.491; in assay [15] it was 0.0581; in assay [16], -0.912; in [17], 1.01 (inactive); in assay [18] it was -0.725; in assay [19] it was 0.224. Further, the z-score in assay [20] is -0.0995 (inactive). Moreover, the composite z-score in assay [2] was found to be 0.0235.
As to `O=C1OCCC=C[C@H]2OC34C=CCN(Cc5ccccc5)C(=O)[C@H]3N(CCCCCO)C(=O)[C@@H]4C12` (stereo not given in full), the z-score in [1] was 1.8 (inactive); in [3], 1.77 (inactive); in assay [4], 0.18 (inactive); in assay [5], 2.12 (inactive); in assay [6] it was 0.551 (inactive); in assay [7] it was 0.469. The z-score is 1.39 (inactive) in [8]; 0.701 (inactive) in assay [9]; 1.38 in assay [10]; 0.412 in assay [11]; -0.0568 in assay [12]; 0.889 in assay [13]. Moreover, the z-score in assay [14] was 1.81; in assay [15], 0.593; in assay [16] it was 0.756; in assay [17], 0.498 (inactive); in assay [18] it was 0.231; in assay [19], -0.967. Further, the z-score in assay [20] was 0.872 (inactive). Moreover, the composite z-score in assay [2] is 0.282.
`O=C1O[C@H](c2ccccc2)[C@H](c2ccccc2)N2[C@H]1[C@@H](C(=O)Nc1nc3ccccc3s1)[C@]1(C(=O)Nc3ccccc31)[C@H]2c1ccc(O)cc1`: the z-score in assay [1] was -0.626 (inactive); in assay [3], 1.53 (inactive); in [4], 2.51 (inactive); in assay [5], 0.486 (inactive); in assay [6] it was 1.69 (inactive); in assay [7], 0.192. The z-score in assay [8] is 0.844 (inactive); in [9], 0.479 (inactive); in [10] it was 0.201; in [11] it was -0.167; in assay [12], 0.657; in [13] it was -1.99. The z-score was -3.38 in [14]; -4.51 in [15]; -3.78 in assay [16]; 0.032 (inactive) in assay [17]; -1.12 in [18]; -0.564 in assay [19]. Also, the z-score in assay [20] is -0.358 (inactive). The molecule further registered a composite z-score in assay [2] of -0.294.
`CC(C)Cc1ccc(CN2CC[C@@H](NS(=O)(=O)c3ccccc3)C2)cc1`: the z-score in assay [1] is -19.2 (active); in assay [3], 2.49 (inactive); in assay [4], 0.408 (inactive); in assay [5] it was 0.306 (inactive); in assay [6], 0.574 (inactive); in assay [7], 0.709. The z-score in assay [8] was 0.312 (inactive); in assay [9], -0.907 (inactive); in assay [10] it was -3.68; in [11] it was -0.977; in assay [12], -0.568; in [13], -1.63. For the same molecule, the z-score is -3.18 in assay [14]; -3.72 in assay [15]; -1.13 in [16]; 0.787 (inactive) in assay [17]; -0.414 in assay [18]; -2.29 in assay [19]. Besides, in assay [20], the z-score was -0.235 (inactive). Also, in assay [2], the composite z-score is -0.198.
For `O=C1OCCC=C[C@H]2OC34C=CCN(Cc5ccccc5)C(=O)[C@H]3N(CCCCCCO)C(=O)[C@@H]4C12` (stereo not given in full), the z-score was 1.12 (inactive) in assay [1]; 0.944 (inactive) in assay [3]; 0.396 (inactive) in assay [4]; 0.884 (inactive) in assay [5]; 0.43 (inactive) in [6]; 1.2 in assay [7]. The z-score in assay [8] is 1.11 (inactive); in [9] it was 0.0473 (inactive); in [10], 1.97; in [11], 0.612; in assay [12], -0.0143; in [13], 0.457. Moreover, the z-score is 1.68 in assay [14]; 0.581 in assay [15]; 0.445 in [16]; 0.903 (inactive) in assay [17]; -0.0486 in assay [18]; -0.248 in assay [19]. Also, the z-score in [20] is 1.33 (inactive). Also, the composite z-score in assay [2] was -0.0831.
